Shown are actives, neighbours in structure and some others; about 21% of the full set was active somewhere.
DT40 TDP1 no CPT: qHTS for Inhibitors of human tyrosyl-DNA phosphodiesterase 1 (TDP1): qHTS in cells in absence of CPT; Potency, µM (highest dose often 46.2 µM), without a hit: at the top dose activity change, negative = growth inhibition, most hits filed as inhibitors; DT40 Tdp1-/- hTDP1 cells, no CPT, ATP luminescence, 48 h; 420,000 compounds, 15% hits; note: potency is the fitted concentration of half-maximal effect; nearly all actives have a fitted effect of over 55% in size
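Cells were dispensed at 400 per well, compounds added by pin tool, plates incubated ≥48 hr at 37 °C, then CellTiter-Glo added for 30 min at room temperature before luminescence reading. Line: DT40 Tdp1-/- complemented with hTDP1; camptothecin omitted.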
RORgamma inh: ROR gamma (mouse) transcription inhibition; P51450; Potency, µM (titrated, usually from 53.6 µM), for inactives: at the top dose activity change, negative = inhibition, usual class: inhibitors; 310,000 compounds, 5.4% hits; Drosophila S2 Gal4-RORgamma UAS-luciferase reporter, 20 h; note: potency is the fitted concentration of half-maximal effect; nearly all actives have a fitted effect of over 60% in size
Target sequence (P51450 whole entry, looked up, the tested form may be a part): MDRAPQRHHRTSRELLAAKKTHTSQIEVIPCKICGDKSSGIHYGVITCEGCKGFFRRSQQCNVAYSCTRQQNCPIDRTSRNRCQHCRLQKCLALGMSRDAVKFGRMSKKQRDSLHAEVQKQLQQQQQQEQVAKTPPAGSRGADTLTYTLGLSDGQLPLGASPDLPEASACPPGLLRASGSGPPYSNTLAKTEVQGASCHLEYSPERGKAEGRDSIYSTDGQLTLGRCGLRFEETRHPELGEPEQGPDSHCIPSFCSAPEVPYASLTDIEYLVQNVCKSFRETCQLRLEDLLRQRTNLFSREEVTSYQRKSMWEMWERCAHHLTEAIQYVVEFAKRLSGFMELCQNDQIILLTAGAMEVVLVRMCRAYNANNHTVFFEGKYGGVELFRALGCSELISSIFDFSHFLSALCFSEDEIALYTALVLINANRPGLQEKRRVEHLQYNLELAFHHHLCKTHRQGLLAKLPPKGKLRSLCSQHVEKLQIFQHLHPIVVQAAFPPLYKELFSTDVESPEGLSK
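A Gal4/UAS one-hybrid system in insect cells: metallothionein-promoter Gal4–ROR gamma fusion plus Photinus luciferase reporter. Copper sulfate 700 uM final, 20 hr ambient incubation, luminescent detection after 10 min with reagent.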
DT40 TDP1 CPT: DT40-hTDP1 cell growth loss with CPT; chicken DT40 Tdp1-/-;hTDP1 cells + 20 nM CPT, ATP luminescence, 48 h; Potency, µM (top dose mostly 46.2 µM), for the others: top-dose activity change, negative = growth inhibition, actives largely listed as inhibitors; 420,000 compounds, 12% hits; AID 686979; note: potency is the fitted concentration of half-maximal effect; nearly all actives have a fitted effect of over 55% in size
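Cell growth measured by CellTiter-Glo luminescence after a minimum 48 h, 37 C compound exposure with 20 nM CPT in Tdp1-knockout DT40 cells stably expressing hTDP1, seeded 400/well; qHTS titration format.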
ELG1 repair inh: blocks ELG1-dependent DNA repair in HEK293T cells. HEK293T ELG1-luciferase reporter, luminescence, 16 h; DNA damage induced by 5-fluorouridine. Potency, µM (titrated, usually from 46.1 µM), without a hit: at the top dose activity change, negative = inhibition, most hits filed as inhibitors. 330,000 compounds, 2.3% hits. AID 504467; note: potency is the fitted concentration of half-maximal effect; nearly all actives have a fitted effect of over 55% in size
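In this reporter screen, reduction of luminescence relative to DMSO vehicle indicated activity. Compounds and 5-fluorouridine were added together to 2,000 cells per well, incubated for 16 hr at 37 °C, then developed with ONE-Glo.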
Gal4-VP16 FLuc: inhibits Gal4-VP16 luciferase reporter, ROR gamma counter-screen; Drosophila S2 Gal4-VP16 UAS-luciferase, luminescence, 20 h; Potency, µM (doses to about 53.6 µM), without a hit: at the top dose activity, negative = inhibition, usual class: inhibitors; 310,000 compounds, 3.5% hits;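 note: Gal4-VP16 expression switched on by copper sulfate through the metallothionein promoter; potency is the fitted concentration of half-maximal effect; nearly all actives have a fitted effect of over 50% in size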
IL-1B inflam inh: inflammasome signaling inhibition, IL-1 beta readout. THP-1 LPS/ATP IL-1B secretion, AlphaLISA, 16 h; hits give low values. AID 743279. 360,000 compounds, 4.7% hits. activity change, % at 57.5 µM; in the data active = activity change below about -50%; inconclusive = mostly about -30% to -49%
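Secreted IL-1B measured by AlphaLISA bead assay after 16 h compound exposure of THP-1 cells; compounds (final up to 57.5 uM) added 1 h before LPS (250 ng/mL) and ATP (1.25 mM) stimulation; lower signal means less secretion.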
The depositor's hits bear a star; [ ] = remark or other dose. Unless noted, calls come from the whole dose curve; as a rule, active = well fitted curve in the direction sought with a large enough effect; inconclusive = small, poorly fitted or top-dose-only effect, or another doubt; inactive = no such curve, though single readings can be large; an effect the other way counts as inactive or inconclusive. % is set by controls: 0 for no effect and ±100 for the full control effect.

COc1ccc([C@H]2/C=C\CN(C(=O)[C@H](Cc3ccccc3)NC(=O)OCC3c4ccccc4-c4ccccc43)CC(=O)N2Cc2ccc(F)cc2)cc1 was read as DT40 TDP1 no CPT inconclusive, DT40 TDP1 CPT 21µM* and IL-1B inflam inh -26.
For CC(=O)Nc1ccc2nc(-c3cccn3C)[nH]c2c1 the results were DT40 TDP1 no CPT -3%, RORgamma inh 9%, DT40 TDP1 CPT -20%, ELG1 repair inh inconclusive, Gal4-VP16 FLuc inconclusive and IL-1B inflam inh -13.
Screening COCc1ccc(C(=O)N2CCCC(N3CCN(c4cccc(Cl)c4)CC3)C2)s1 (stereo not drawn) returned DT40 TDP1 no CPT inconclusive, DT40 TDP1 CPT inconclusive and IL-1B inflam inh 18.
`CCCNC(=O)c1cc(C2CCCCN2C(=O)c2cc(F)ccc2C)on1` (stereo not drawn) gave DT40 TDP1 no CPT -22%, DT40 TDP1 CPT -28% and IL-1B inflam inh 38.
Fc1cccc(-c2nnn3c2nc(Cl)c2ccccc23)c1 was read as DT40 TDP1 no CPT 2.6µM*, RORgamma inh 1%, DT40 TDP1 CPT 2.6µM*, ELG1 repair inh inconclusive, Gal4-VP16 FLuc -3% and IL-1B inflam inh 29.
For CCOC(=O)[C@H]1[C@H]2COc3ccc(Br)cc3[C@@H]2N2C(=O)N(c3ccccc3)C(=O)[C@@]12C the results were DT40 TDP1 no CPT -28%, DT40 TDP1 CPT 18µM*, ELG1 repair inh 5% and IL-1B inflam inh 23.
`CCCCCCCCN1C(=O)[C@H](CC(=O)NCc2ccc(OC)c(OC)c2)C[C@@]2(C(=O)OCC)CCC=C12` gave DT40 TDP1 no CPT 21µM*, DT40 TDP1 CPT inconclusive and IL-1B inflam inh -77*.
For Cc1cc(C)cc(NS(=O)(=O)c2ccc3[nH]cc(C(=O)N4CCCCCC4)c(=O)c3c2)c1 the results were DT40 TDP1 no CPT -22% and DT40 TDP1 CPT -2%.
`Cc1c(Cl)cccc1NC(=O)C1CCN(c2ncnc3c2nc2n3CCCCC2)CC1` gave DT40 TDP1 no CPT -6% and DT40 TDP1 CPT inconclusive.
`CCN(CC)c1ccc(/C=N/Nc2nn[nH]n2)cc1` gave DT40 TDP1 no CPT 12µM*, RORgamma inh -30%, DT40 TDP1 CPT inconclusive, ELG1 repair inh inconclusive, Gal4-VP16 FLuc -4% and IL-1B inflam inh 8.
For CCOc1cc(CNCc2ccncc2)cc(Br)c1OCc1ccc(F)cc1 the results were DT40 TDP1 no CPT 11µM*, RORgamma inh inconclusive, DT40 TDP1 CPT 10µM*, ELG1 repair inh -17%, Gal4-VP16 FLuc -24% and IL-1B inflam inh -84*.
Screening Cc1cc(C2=NNC(=NC3CC3)SC2)c(C)n1Cc1ccco1 returned DT40 TDP1 no CPT 8.2µM*, RORgamma inh inconclusive, DT40 TDP1 CPT 16µM*, ELG1 repair inh inconclusive, Gal4-VP16 FLuc -3% and IL-1B inflam inh 6.
`Cc1ccc(Cc2c(C3CCCCC3)nc3ccc(Cl)cn23)cc1` gave DT40 TDP1 no CPT inconclusive, DT40 TDP1 CPT inconclusive and IL-1B inflam inh 24.
Screening O=C(Cn1cc(SCc2c(F)cccc2Cl)c2ccccc21)N1CCCC1 returned DT40 TDP1 no CPT 7.3µM* and DT40 TDP1 CPT inconclusive.
`O=C(c1ccncc1)N1CCC2(CC1)CN(c1ncccn1)C2` gave DT40 TDP1 no CPT -9%, RORgamma inh -6%, DT40 TDP1 CPT 4% and Gal4-VP16 FLuc -5%.

Source: PubChem BioAssay
